Drawing on PubChem BioAssay (NCATS), this text covers Potency for 12 compounds.

Each structure is given as a SMILES string. Records with an inconclusive call do not appear. Where a call stands in place of a potency, no number is given. The source made the active and inactive calls. The call rests on the fitted dose curve; in most records, active means well fitted inhibition curve with a large enough effect; inconclusive means small, poorly fitted or top-dose-only effect; inactive means flat fitted curve, though single readings scatter.
Potency means the concentration at half of the fitted maximal effect.

Sequence of Luciferin 4-monooxygenase (Photinus pyralis) (P08659 whole entry, looked up): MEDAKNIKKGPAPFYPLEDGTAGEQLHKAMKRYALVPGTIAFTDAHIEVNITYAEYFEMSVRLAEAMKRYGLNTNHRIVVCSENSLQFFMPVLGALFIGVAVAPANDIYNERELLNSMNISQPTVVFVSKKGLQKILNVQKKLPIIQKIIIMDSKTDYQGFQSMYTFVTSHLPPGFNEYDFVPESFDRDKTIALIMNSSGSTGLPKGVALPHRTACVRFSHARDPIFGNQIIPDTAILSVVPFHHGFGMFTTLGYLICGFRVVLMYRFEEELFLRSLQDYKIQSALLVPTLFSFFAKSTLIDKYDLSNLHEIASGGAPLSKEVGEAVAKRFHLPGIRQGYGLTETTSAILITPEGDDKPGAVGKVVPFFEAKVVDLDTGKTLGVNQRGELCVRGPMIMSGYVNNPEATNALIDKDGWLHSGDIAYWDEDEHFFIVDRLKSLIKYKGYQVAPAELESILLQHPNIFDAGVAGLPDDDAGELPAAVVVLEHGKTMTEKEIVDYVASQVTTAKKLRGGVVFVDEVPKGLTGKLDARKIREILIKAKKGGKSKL

The target in the assay is Luciferin 4-monooxygenase (Photinus pyralis) (UniProt P08659). Put plainly: Biochemical firefly luciferase enzyme assay for NPC (AID 624030). Further: nearly all actives have a fitted effect of over 70% in size. To be noted: purified P. pyralis luciferase, luminescence, 5 min; series mostly up to 58.6 µM. Summed up:
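Direct inhibition of firefly luciferase enzyme (10 nM final, 50 mM Tris Acetate) assessed by luminescence within 5 minutes. Percent activity scaled between DMSO and PTC124 positive control, with concentration-effect curves classified by fit quality and response.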
Turning to `CCN1CCCC1CNC(=O)c1cc(S(=O)(=O)CC)ccc1OC` (configuration not stated), the Potency result was “inactive”.
As to `N[C@@H](C(=O)N[C@H]1C(=O)N2C(C(=O)O)=C(Cl)CC[C@H]12)c1ccccc1`, the Potency entry was “inactive”.
To `NNc1nnc(Cc2ccncc2)c2ccccc12` belongs 5.1 µM (active); to `COc1cc2c(c(OC)c1OC)-c1c(cc3c(c1OC)OCO3)C[C@@H](C)[C@](C)(O)C2`, “inactive”.
To `CN1CCN(CCCN2c3ccccc3Sc3ccccc32)CC1` belongs “inactive”; to `CCCCCCCCCCCCCCCCCC(=O)OCCO`, “inactive”; to `CCCCCCCCCCCCCCCCCC(=O)[O][Al]`, “inactive”.
`CC(CN(C)C)CN1c2ccccc2S(=O)(=O)c2ccccc21` (configuration not stated): the Potency entry was “inactive”.
The same measure for `Cc1ccc(/C(=C\CN2CCCC2)c2cccc(/C=C/C(=O)O)n2)cc1`: “inactive”; for `COc1ccc(C2NC(=S)N3C(c4ccc(OC)c(OC)c4)NC(=S)N23)cc1OC` (configuration not stated): “inactive”; for `O=S(O)CO`: “inactive”.
To `CNC[C@@H]1CC[C@@H](N)[C@@H](O[C@H]2[C@H](O)[C@@H](O[C@H]3OC[C@](C)(O)[C@H](NC)[C@H]3O)[C@H](N)C[C@@H]2N)O1` belongs “inactive”.
